Each structure is given as a SMILES string. The panel holds about 83,000 compounds, 20% with a hit somewhere; the sample as a whole holds those more often.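 48-hour exposure, single concentration, 96-well plates; percent growth endpoint where 0 means no net growth. Active: below 10.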 A number with no mark means an inactive call. Active and inactive are the calls of the source.

From PubChem BioAssay (NCI) come the findings set out here.

This assay has as its system HL-60(TB) leukemia. Kind of assay: NCI-60 one-dose screen, 48 h (100 = growth as untreated, 0 = no growth, -100 = all killed). The settings on record: 10 µM unless noted.
With `COc1cc(NCC(C)(O)CN(CC(C)C)CC(C)C)c2nc(C)ccc2c1` (centres undefined), the growth was 71.4%.
The result for `CCN1C(=O)N(CC)C2C1NN=c1s/c(=C3\C(=O)N(CC(C)(C)C)c4ccccc43)c(=O)n12` (centres undefined) reads -26.1% (active); that for `NC1(C(=O)N[C@@H](CCO)c2ccc(Cl)cc2)CCN(c2ncnc3[nH]ccc23)CC1`, 60.7%.
For `CCCCn1c(-c2ccc(O)cc2)cn2c3c(=O)[nH]c(=O)n(C)c3nc12`, the growth is 48.9%.
